Data: ChEMBL document CHEMBL2218924, “A broad activity screen in support of a chemogenomic map for kinase signalling research and drug discovery” (Biochem J, 2013)

Legend:
[1] = biological target: T1, CDK3/cyclin E (Homo sapiens) (UniProt P24864+O96020+Q00526); conditions: at 1 µM
[2] = biological target: T1, CDK3/cyclin E (Homo sapiens); conditions: at 10 µM
[3] = biological target: T2, Cyclin-dependent kinase 5/CDK5 activator 1 (Homo sapiens) (UniProt Q00535+Q15078); conditions: at 1 µM
[4] = biological target: T2, Cyclin-dependent kinase 5/CDK5 activator 1 (Homo sapiens); conditions: at 10 µM
[5] = biological target: T2, Cyclin-dependent kinase 5/CDK5 activator 1 (Homo sapiens); conditions: at 1 µM; remark: listed apart in the source
[6] = biological target: T2, Cyclin-dependent kinase 5/CDK5 activator 1 (Homo sapiens); conditions: at 10 µM; remark: listed apart in the source
[7] = biological target: T3, CDK6/cyclin D3 (Homo sapiens) (UniProt P30281+Q00534); conditions: at 1 µM
[8] = biological target: T3, CDK6/cyclin D3 (Homo sapiens); conditions: at 10 µM
[9] = biological target: T4, Cyclin-dependent kinase 7/ cyclin H (Homo sapiens) (UniProt P51946+P50613); conditions: at 1 µM
[10] = biological target: T4, Cyclin-dependent kinase 7/ cyclin H (Homo sapiens); conditions: at 10 µM
[11] = biological target: T5, CDK9/cyclin T1 (Homo sapiens) (UniProt O60563+P50750); conditions: at 1 µM
[12] = biological target: T5, CDK9/cyclin T1 (Homo sapiens); conditions: at 10 µM
[13] = biological target: T6, Serine/threonine-protein kinase Chk1 (Homo sapiens) (UniProt O14757); conditions: at 1 µM
T6 sequence (whole entry): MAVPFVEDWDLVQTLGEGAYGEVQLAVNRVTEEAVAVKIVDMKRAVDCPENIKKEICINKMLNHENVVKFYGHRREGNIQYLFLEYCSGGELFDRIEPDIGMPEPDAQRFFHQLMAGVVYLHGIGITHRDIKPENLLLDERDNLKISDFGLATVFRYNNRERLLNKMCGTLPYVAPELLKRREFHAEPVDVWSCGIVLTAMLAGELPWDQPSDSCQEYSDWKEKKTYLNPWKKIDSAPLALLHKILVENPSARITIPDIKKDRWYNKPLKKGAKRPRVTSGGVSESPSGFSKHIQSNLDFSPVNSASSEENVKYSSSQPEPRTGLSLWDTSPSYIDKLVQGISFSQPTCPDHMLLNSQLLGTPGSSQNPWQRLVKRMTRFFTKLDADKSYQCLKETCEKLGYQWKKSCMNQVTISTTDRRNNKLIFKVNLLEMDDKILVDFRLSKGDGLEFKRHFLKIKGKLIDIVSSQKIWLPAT

[14] = biological target: T6, Serine/threonine-protein kinase Chk1 (Homo sapiens); conditions: at 10 µM
[15] = biological target: Serine/threonine-protein kinase Chk2 (Homo sapiens) (UniProt O96017); conditions: at 1 µM
Sequence of Serine/threonine-protein kinase Chk2 (Homo sapiens) (O96017 whole entry, canonical isoform): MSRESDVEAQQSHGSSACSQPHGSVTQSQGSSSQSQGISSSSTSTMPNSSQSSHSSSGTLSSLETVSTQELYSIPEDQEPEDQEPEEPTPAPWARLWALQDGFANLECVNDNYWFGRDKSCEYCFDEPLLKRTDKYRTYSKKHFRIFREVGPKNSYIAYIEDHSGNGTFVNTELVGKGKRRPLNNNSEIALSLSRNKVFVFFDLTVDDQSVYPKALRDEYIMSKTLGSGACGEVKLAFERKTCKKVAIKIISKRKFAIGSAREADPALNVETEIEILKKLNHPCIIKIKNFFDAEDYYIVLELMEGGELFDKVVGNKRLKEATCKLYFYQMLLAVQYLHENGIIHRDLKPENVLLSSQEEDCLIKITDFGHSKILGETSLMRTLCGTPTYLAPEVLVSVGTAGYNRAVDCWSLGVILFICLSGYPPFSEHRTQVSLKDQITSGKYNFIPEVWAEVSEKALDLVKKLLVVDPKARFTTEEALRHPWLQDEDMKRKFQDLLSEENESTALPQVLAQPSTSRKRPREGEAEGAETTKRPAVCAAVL

[16] = biological target: Serine/threonine-protein kinase Chk2 (Homo sapiens) (UniProt O96017); conditions: at 10 µM
[17] = biological target: Casein kinase I isoform gamma-1 (Homo sapiens) (UniProt Q9HCP0); conditions: at 1 µM
Sequence of Casein kinase I isoform gamma-1 (Homo sapiens) (Q9HCP0 whole entry, looked up, canonical isoform): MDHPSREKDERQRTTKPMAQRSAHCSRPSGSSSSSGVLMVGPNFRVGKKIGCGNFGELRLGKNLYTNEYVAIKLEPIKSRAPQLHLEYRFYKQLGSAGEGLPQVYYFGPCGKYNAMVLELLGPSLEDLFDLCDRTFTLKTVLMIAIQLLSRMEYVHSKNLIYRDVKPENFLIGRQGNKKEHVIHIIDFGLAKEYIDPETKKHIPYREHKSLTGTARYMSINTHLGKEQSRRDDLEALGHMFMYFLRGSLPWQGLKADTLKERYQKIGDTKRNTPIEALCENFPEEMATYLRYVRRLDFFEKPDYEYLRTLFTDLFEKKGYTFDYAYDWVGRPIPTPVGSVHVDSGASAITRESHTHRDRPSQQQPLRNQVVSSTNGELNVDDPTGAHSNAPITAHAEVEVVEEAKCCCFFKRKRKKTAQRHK

[18] = biological target: Casein kinase I isoform gamma-1 (Homo sapiens) (UniProt Q9HCP0); conditions: at 10 µM
[19] = biological target: Casein kinase I isoform delta (Homo sapiens) (UniProt P48730); conditions: at 1 µM
Sequence of Casein kinase I isoform delta (Homo sapiens) (P48730 whole entry, looked up, canonical isoform): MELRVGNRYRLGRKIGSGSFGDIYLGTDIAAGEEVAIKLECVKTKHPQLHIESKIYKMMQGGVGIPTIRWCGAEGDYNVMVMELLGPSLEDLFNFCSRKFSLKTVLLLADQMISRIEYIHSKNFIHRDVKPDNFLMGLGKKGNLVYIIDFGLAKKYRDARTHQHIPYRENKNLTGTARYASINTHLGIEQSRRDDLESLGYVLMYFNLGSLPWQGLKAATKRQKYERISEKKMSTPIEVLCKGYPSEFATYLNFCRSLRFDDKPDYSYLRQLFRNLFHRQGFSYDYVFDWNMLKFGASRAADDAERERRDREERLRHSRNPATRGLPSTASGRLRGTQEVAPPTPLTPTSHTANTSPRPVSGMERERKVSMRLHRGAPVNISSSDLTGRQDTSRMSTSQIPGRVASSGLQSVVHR

[20] = biological target: Casein kinase I isoform delta (Homo sapiens) (UniProt P48730); conditions: at 10 µM

T1 sequence (O96020 whole entry, looked up): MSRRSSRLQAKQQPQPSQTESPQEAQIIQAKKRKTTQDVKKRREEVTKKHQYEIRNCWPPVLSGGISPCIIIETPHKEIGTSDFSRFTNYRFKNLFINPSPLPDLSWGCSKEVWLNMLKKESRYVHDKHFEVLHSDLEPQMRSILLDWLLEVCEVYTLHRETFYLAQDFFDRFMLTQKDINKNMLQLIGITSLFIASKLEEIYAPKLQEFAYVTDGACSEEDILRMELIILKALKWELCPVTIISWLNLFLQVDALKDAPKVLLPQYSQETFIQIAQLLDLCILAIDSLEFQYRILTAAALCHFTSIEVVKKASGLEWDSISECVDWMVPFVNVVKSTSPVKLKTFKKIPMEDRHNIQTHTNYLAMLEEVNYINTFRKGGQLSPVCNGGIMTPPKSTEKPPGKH
T1 sequence (P24864 whole entry, looked up): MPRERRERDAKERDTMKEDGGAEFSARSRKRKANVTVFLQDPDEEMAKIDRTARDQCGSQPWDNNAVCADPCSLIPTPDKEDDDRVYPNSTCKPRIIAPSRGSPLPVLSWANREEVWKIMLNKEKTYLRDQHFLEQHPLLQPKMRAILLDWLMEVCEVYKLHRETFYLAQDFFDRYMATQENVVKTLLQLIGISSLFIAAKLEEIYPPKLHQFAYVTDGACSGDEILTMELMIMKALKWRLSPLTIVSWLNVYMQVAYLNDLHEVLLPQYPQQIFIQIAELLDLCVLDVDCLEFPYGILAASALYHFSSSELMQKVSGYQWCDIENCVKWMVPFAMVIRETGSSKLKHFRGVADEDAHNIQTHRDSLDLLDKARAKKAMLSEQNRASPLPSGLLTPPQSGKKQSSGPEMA
T1 sequence (Q00526 whole entry, looked up): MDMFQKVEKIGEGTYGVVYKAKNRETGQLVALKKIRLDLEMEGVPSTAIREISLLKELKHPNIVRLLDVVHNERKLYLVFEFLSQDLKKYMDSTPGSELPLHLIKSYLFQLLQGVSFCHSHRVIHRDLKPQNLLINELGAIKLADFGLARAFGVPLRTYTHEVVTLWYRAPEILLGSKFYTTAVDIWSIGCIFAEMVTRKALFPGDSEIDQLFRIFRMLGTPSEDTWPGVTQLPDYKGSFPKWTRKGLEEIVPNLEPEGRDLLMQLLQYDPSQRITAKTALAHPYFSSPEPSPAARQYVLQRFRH

Row | SMILES | residual activity [1] [%] | residual activity [2] [%] | residual activity [3] [%] | residual activity [4] [%] | residual activity [5] [%] | residual activity [6] [%] | residual activity [7] [%] | residual activity [8] [%] | residual activity [9] [%] | residual activity [10] [%] | residual activity [11] [%] | residual activity [12] [%] | residual activity [13] [%] | residual activity [14] [%] | residual activity [15] [%] | residual activity [16] [%] | residual activity [17] [%] | residual activity [18] [%] | residual activity [19] [%] | residual activity [20] [%]
1 | CCOc1cc2ncnc(Nc3cccc(Br)c3)c2cc1OCC | 103 | 87 | 105 | 97 | 95 | 81 | 96 | 88 | 86 | 84 | 94 | 82 | 85 | 82 | 91 | 47 | 91 | 87 | 84 | 51
2 | CC(=O)c1ccc(N2CCOCC2)cc1O | 106 | 83 | 86 | 74 | 95 | 84 | 99 | 89 | 91 | 97 | 85 | 74 | 96 | 93 | 94 | 91 | 97 | 97 | 89 | 94
3 | O=Nc1c(-c2c(O)[nH]c3ccccc23)[nH]c2ccccc12 | 5 | 0 | 3 | 2 | 5 | 1 | 16 | 5 | 42 | 16 | 26 | 11 | 65 | 30 | 13 | 2 | 57 | 19 | 14 | 4
4 | c1ccc2c(-c3ccncc3)c[nH]c2c1 | 90 | 73 | 91 | 74 | 86 | 75 | 85 | 82 | 83 | 94 | 67 | 20 | 89 | 80 | 86 | 100 | 96 | 95 | 85 | 81
5 | O=C(Nc1cccc(Nc2cc(Nc3cccc(C(F)(F)F)c3)ncn2)c1)C1CC1 | 100 | 77 | 89 | 63 | 101 | 57 | 94 | 69 | 88 | 80 | 85 | 62 | 89 | 86 | 97 | 74 | 85 | 66 | 85 | 54
6 | Cn1cc(/C=C2\C(=O)Nc3ccc(S(N)(=O)=O)cc32)c2ccccc21 | 69 | 34 | 42 | 17 | 33 | 34 | 93 | 56 | 13 | 4 | 62 | 55 | 16 | 7 | 4 | 1 | 88 | 52 | 93 | 59
7 | O=C1NC(=O)c2c1c1c3ccccc3[nH]c1c1[nH]c3cc(Br)ccc3c21 | 88 | 77 | 55 | 62 | 83 | 68 | 87 | 58 | 99 | 94 | 82 | 76 | 77 | 47 | 33 | 30 | 104 | 88 | 92 | 90
8 | CC(C)n1cnc2c(NCc3ccccc3)nc(NCCCO)nc21 | 71 | 23 | 40 | 8 | 53 | 8 | 94 | 86 | 62 | 12 | 56 | 7 | 95 | 87 | 86 | 60 | 94 | 49 | 70 | 22
9 | CO[C@H]1[C@@H](OC)C[C@H](C)[C@@H](OC)C2=CC(=O)C=C(NC(=O)/C(C)=C/C=C/[C@H](OC)[C@@H](OC(N)=O)/C(C)=C/[C@@H]1C)C2=O | 100 | 87 | 104 | 92 | 105 | 83 | 107 | 92 | – | 101 | 100 | 83 | 96 | 87 | 91 | 89 | 91 | 94 | 90 | 81
10 | Cc1cccc(-c2[nH]c(C(C)(C)C)nc2-c2ccc3c(c2)OCO3)n1 | 90 | 89 | 83 | 88 | 92 | 97 | 104 | 106 | 100 | 95 | – | 98 | 88 | 92 | 91 | 97 | 101 | 100 | 69 | 33
11 | Cc1nc2cc3nc(-c4cccs4)cnc3cc2n1C | 109 | 99 | 91 | 109 | 106 | 99 | 107 | 93 | 82 | 102 | 109 | 102 | 101 | 108 | 86 | 101 | – | 89 | 95 | 67
12 | O=C1Nc2cc(Br)ccc2/C1=C1/Nc2ccccc2/C1=N\O | 0 | 1 | 6 | 10 | 2 | 9 | 40 | 5 | 34 | 13 | 32 | 42 | 45 | 19 | 18 | 3 | 64 | 73 | 51 | 17
13 | CCN(CC)C(=O)c1ccc(Nc2nc(OCC3CCCCC3)c3nc[nH]c3n2)cc1 | – | 34 | 59 | 10 | 74 | 16 | 39 | 5 | 67 | 16 | 46 | 8 | 57 | 10 | 55 | 12 | 42 | 7 | 71 | 34
14 | O=[N+]([O-])c1ccc(-c2nc(-c3ccc(F)cc3)c(-c3ccncc3)[nH]2)cc1 | 91 | 85 | 95 | 94 | 108 | 98 | 101 | 101 | 101 | 90 | 103 | 24 | 102 | 92 | 97 | 84 | 75 | 88 | – | 4
15 | N#CCCc1ccc2c(c1)-c1[nH]c3ccc([N+](=O)[O-])cc3c1CC(=O)N2 | 2 | 0 | -1 | 0 | 0 | 0 | 30 | 8 | – | – | 1 | 0 | 39 | 16 | 4 | 0 | – | – | – | –
16 | Oc1c2ccccc2c2c3c(cccc13)N=N2 | 26 | 14 | – | – | – | – | 76 | 31 | 75 | 24 | 96 | 55 | 72 | 32 | 29 | 2 | 99 | 48 | 5 | 1
17 | O=c1c2ccccc2[nH]c(=S)n1CCN1CCC(=C(c2ccc(F)cc2)c2ccc(F)cc2)CC1 | 114 | 86 | 97 | 89 | 108 | 97 | 99 | – | 88 | 95 | 100 | 97 | 95 | 104 | 93 | 85 | 82 | 78 | 80 | 63
18 | CN(C)c1ccc(/C=C2\C(=O)Nc3ccccc32)cc1 | – | 89 | 106 | 87 | 102 | 96 | 102 | 50 | 88 | 80 | 107 | 93 | 90 | 72 | 73 | 36 | 91 | 74 | 56 | 21
19 | N#Cc1cnc2cnc(NCc3cccnc3)cc2c1Nc1ccc(F)c(Cl)c1 | 21 | 11 | – | – | 22 | 11 | 123 | 97 | 71 | 46 | 93 | 100 | 3 | 1 | 49 | 36 | – | 93 | 79 | 62
20 | CC(=O)O/N=C1\C(=C2\C(=O)Nc3cc(Br)ccc32)Nc2ccccc21 | 12 | 2 | 35 | 10 | 60 | 9 | 91 | 54 | 78 | 45 | 63 | 51 | 95 | 65 | 71 | 26 | 99 | 82 | 78 | 48
21 | Cc1cc(Nc2nc(-c3ccccc3)nc3ccccc23)n[nH]1 | 63 | 19 | 69 | 32 | 71 | 31 | 53 | 9 | 19 | 1 | 76 | 29 | 54 | 16 | 22 | 2 | – | 28 | 96 | 51
22 | O=C1NC(=O)/C(=C\c2ccc3nccnc3c2)S1 | 96 | 68 | 96 | 64 | 97 | 74 | 91 | 86 | 89 | 80 | 60 | 14 | 85 | 91 | 78 | 33 | 92 | 44 | 88 | 46
23 | CO[C@@H]1[C@H](N(C)C(=O)c2ccccc2)C[C@H]2O[C@]1(C)n1c3ccccc3c3c4c(c5c6ccccc6n2c5c31)C(=O)NC4 | 76 | 67 | 57 | 40 | 76 | 54 | 87 | 81 | – | 90 | 70 | 58 | 59 | 65 | 79 | 54 | 66 | 49 | 80 | 69
24 | O=c1cc(-c2cccc3c2Sc2ccccc2S3)oc(N2CCOCC2)c1 | 99 | 97 | 95 | 94 | 112 | 90 | 101 | 85 | 121 | 80 | 100 | 89 | 97 | 94 | 106 | 87 | 101 | 43 | 92 | 44
25 | CN(C)CCCn1cc(C2=C(c3c[nH]c4ccccc34)C(=O)NC2=O)c2ccccc21 | 88 | 33 | 75 | 25 | 81 | 33 | 103 | 53 | 47 | 13 | 17 | 3 | 54 | 17 | 52 | 16 | 107 | – | 90 | 79
26 | Cc1cncc2cccc(S(=O)(=O)N3CCCN(C(=O)CN)C[C@H]3C)c12 | 92 | 73 | 89 | 80 | 80 | 92 | 93 | 84 | 78 | 89 | 92 | 71 | 88 | 93 | 80 | 83 | – | – | 83 | –
27 | Nc1n[nH]c2nnc(-c3c(-c4ccccc4)nn4ccccc34)cc12 | 90 | 90 | 95 | 99 | 112 | 79 | 81 | 43 | 106 | 89 | 98 | 92 | 90 | 82 | 98 | 78 | 94 | 84 | 60 | 17
28 | c1ccc(-c2n[nH]cc2-c2ccnc3ccccc23)nc1 | 83 | 79 | 83 | 63 | – | – | – | – | 98 | 95 | 103 | 67 | 89 | 91 | 90 | 88 | 89 | 47 | 25 | 2
29 | N#CC(C#N)=C(N)/C(C#N)=C/c1ccc(O)cc1 | 94 | 89 | – | 83 | – | 117 | 98 | 87 | 96 | 90 | – | 86 | 90 | 96 | 88 | 85 | 83 | 99 | 82 | 54
